Shiga toxin inh: inhibitors of Shiga toxin in Vero cells; Vero cells, Shiga toxin protein synthesis inhibition reporter; inhibition, % at 38.7 µM; 290,000 compounds, 9.2% hits; in the data active = inhibition mostly above about 28%, no sharp cut-off; inactive = mostly below about 43%
Tb PYK inh: T. brucei pyruvate kinase inhibition; AID 624173; 410,000 compounds, 0.12% hits; Q57TT1; Potency, µM (doses to about 76.8 µM), usual class: inhibitors; TbPYK enzyme, Kinase-Glo Plus ATP luminescence, 45 min; note: nearly all actives have a fitted effect of over 50% in size
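Enzyme and substrate buffer are dispensed first and compound is pin-transferred. ADP at 130 uM final then starts the reaction, which runs 45 min at room temperature. Detection reagent is added for 10 min before luminescence is imaged.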
FBPA Giardia inh: inhibitors of Giardia lamblia fructose-1,6-bisphosphate aldolase; A8B2U2; purified Giardia FBPA; Potency, µM (doses to about 59.6 µM), actives largely listed as inhibitors; 290,000 compounds, 0.71% hits; note: nearly all actives have a fitted effect of over 55% in size
Target sequence (A8B2U2 whole entry, looked up): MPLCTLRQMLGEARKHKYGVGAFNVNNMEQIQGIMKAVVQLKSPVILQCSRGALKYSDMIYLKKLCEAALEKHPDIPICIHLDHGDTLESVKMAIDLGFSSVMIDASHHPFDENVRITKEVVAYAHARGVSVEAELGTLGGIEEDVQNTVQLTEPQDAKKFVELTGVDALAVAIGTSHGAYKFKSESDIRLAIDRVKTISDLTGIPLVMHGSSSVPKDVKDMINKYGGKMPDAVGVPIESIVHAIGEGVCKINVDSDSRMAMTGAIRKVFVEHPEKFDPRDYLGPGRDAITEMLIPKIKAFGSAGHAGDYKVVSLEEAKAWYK
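40 nM FBPA preincubated 10 min at RT with compound (up to 57.5 uM final), then substrate plus GAPDH/TPI/NAD/arsenate coupling and diaphorase/resazurin added. Fluorescence read after 20 min at RT, 525/598 nm.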
Cycloheximide cs: affects cycloheximide protein synthesis inhibition readout, counter-screen; cell reporter, cycloheximide protein synthesis inhibition counterscreen; max response, %; AID 2314; 300,000 compounds, 12% hits; in the data active = max response mostly above about 13%, no sharp cut-off; inactive = mostly below about 14%; note: read at 38.3 µM for the half of the compounds with a filed dose
LmPK inhibitor: blocks Leishmania mexicana pyruvate kinase activity; Q27686; purified LmPK, Kinase-Glo ATP luminescence, 1 h; 290,000 compounds, 0.37% hits; Potency, µM (doses to about 57.5 µM), actives largely listed as inhibitors
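Pyruvate kinase activity monitored as ATP production (luciferase luminescence). Conditions: 0.1 nM enzyme, 0.5 mM PEP, 0.1 mM ADP, 1 h, RT; normalized against uninhibited and no-enzyme wells.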
Sm TGR inh: inhibitors of Schistosoma mansoni thioredoxin glutathione reductase | Q962Y6 | purified TGR, DTNB reduction, TNB absorbance 405 nm | Potency, µM (doses to about 114 µM), actives largely listed as inhibitors | 360,000 compounds, 3% hits; note: nearly all actives have a fitted effect of over 60% in size
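TGR 20 nM + NADPH 100 uM (dispensed conc.), cpd preinc 15 min RT; start with NADPH (500 uM addition) then DTNB (15 mM addition). Kinetic TNB absorbance, 405 nm filter. Four-parameter Hill fit across titration.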
Large screens that a line does not name were inactive. This excerpt belongs to a sample that is enriched for hits. Unless noted, calls come from the whole dose curve; as a rule, active = well fitted curve in the direction sought with a large enough effect; inconclusive = small, poorly fitted or top-dose-only effect, or another doubt; inactive = no such curve, though single readings can be large; an effect the other way counts as inactive or inconclusive.

CC(=O)c1ccc(N=Nc2ccc(N)cc2)cc1	Shiga toxin inh 56, Cycloheximide cs 28
CSc1ccc(C2c3[nH]c4ccccc4c3CCN2C(=O)CCC2CCCC2)cc1 (stereo not drawn)	none (no result: Shiga toxin inh, FBPA Giardia inh, Cycloheximide cs, LmPK inhibitor)
O=C(N/N=C/c1ccc2c(c1)OCO2)c1ccc(NC(=O)c2ccccc2Cl)cc1	none
Cc1ccc2nc(/C(C#N)=C\c3ccc(N4CCCCC4)c([N+](=O)[O-])c3)[nH]c2c1	none
CCOc1ccc(-n2nc(CO)c(C(=O)NCc3cccc(OC)c3)n2)cc1	none (no result: Shiga toxin inh, FBPA Giardia inh, Cycloheximide cs, LmPK inhibitor)
Cc1cccc(NC(=O)c2c(NC(=O)c3ccccc3)sc3c2CCCC3)c1	Tb PYK inh inconclusive (no result: FBPA Giardia inh, LmPK inhibitor)
COC(=O)[C@H](COC(C)(C)C)NC(=O)O[C@@H]1C(=O)c2cc(Br)ccc2O[C@H]1c1cccc(OC)c1	none (no result: Shiga toxin inh, Tb PYK inh, Cycloheximide cs, LmPK inhibitor, Sm TGR inh)
CCN(CC)C(=O)COc1ccc(/C(C)=N/Nc2ncc(Cl)cc2Cl)cc1	Shiga toxin inh 66, Cycloheximide cs 28
Cc1cc(C)c2c(N)c(C(=O)Nc3ccc(C)c(C)c3)sc2n1	Shiga toxin inh 124, Cycloheximide cs 33
O=C1NC(=S)N(c2ccc(F)cc2)C(=O)/C1=C/c1ccco1	FBPA Giardia inh inconclusive, Sm TGR inh 32µM (no result: Tb PYK inh)
CCCc1cc(=O)oc2c(CN3CCOCC3)c(O)ccc12	none
CCOc1ccc2nc(NC(=O)c3ccoc3C)sc2c1	Tb PYK inh inconclusive, Cycloheximide cs 24, LmPK inhibitor 13µM
Cn1cccc1C(=O)C(=O)Nc1ccccc1C(F)(F)F	Shiga toxin inh 65, Cycloheximide cs 40
Cc1nnc(SCC(=O)c2ccc(C(C)C)cc2)s1	Shiga toxin inh 74, Cycloheximide cs 31
COc1cc(C(=O)NCc2ccc3c(c2)CCN3C(=O)c2ccncc2)cc(OC)c1OC	none (no result: Shiga toxin inh, FBPA Giardia inh, Cycloheximide cs, LmPK inhibitor)
CNc1ccc2nc3ccccc3[n+](C)c2c1	Shiga toxin inh 67, Tb PYK inh inconclusive, Cycloheximide cs 35, Sm TGR inh 6.3µM
CN(Cc1nc2ccccc2n1C)c1ccccc1	none
O=C(COc1ccc(F)c(Cl)c1)c1ccc[nH]1	Cycloheximide cs 36
CC1(C)COC(c2ccc(F)c([N+](=O)[O-])c2)=N1	Sm TGR inh 50µM
CN(C)c1ccc(N=Cc2nc(-c3ccccc3)oc2O)cc1	Sm TGR inh inconclusive
CCCCOC(=O)Nc1cccc(C(=O)OCC)c1	Shiga toxin inh 83, Cycloheximide cs 21
O=C(Nc1cccc(Cl)c1N1CCCCC1)c1ccc2c(c1)OCCO2	none
Cc1nn(-c2ccccc2)c(-n2cccc2)c1C(=O)N1CCN(c2ccccc2)CC1	none (no result: Shiga toxin inh, FBPA Giardia inh, Cycloheximide cs, LmPK inhibitor)
c1coc(-c2ncc[nH]2)c1	none
COC(=O)c1nnc(-c2ccccc2)nc1OC	none
N/C(=N\c1nc2ccccc2o1)NC(=O)c1ccc([N+](=O)[O-])cc1	none
CCCCCCCCCCCCCCC[C@@H](O)[C@H](CO)NC(C)=O	none (no result: Shiga toxin inh, Tb PYK inh, Cycloheximide cs, LmPK inhibitor, Sm TGR inh)
O=C1C2=CC[C@@H]3C(=O)N(c4ccc(F)cc4F)C(=O)[C@H]3[C@H]2[C@H](O)[C@H]2O[C@H]12	none (no result: Shiga toxin inh, Tb PYK inh, Cycloheximide cs, LmPK inhibitor, Sm TGR inh)
CC1Cc2ccccc2N1C(=O)COC(=O)c1c2c(nc3ccccc13)CCCCC2 (stereo not drawn)	Cycloheximide cs 14
COc1ccc(CC(=O)Nc2cccc(-c3cn4ccccc4n3)c2)cc1	Shiga toxin inh active, Cycloheximide cs 46
C/C(=C\c1ccccc1)C(=O)Nc1nc2ccc([N+](=O)[O-])cc2s1	Cycloheximide cs 19
Cc1c(C(=O)Nc2nccs2)oc2ccc(F)cc12	none (no result: Shiga toxin inh, FBPA Giardia inh, Cycloheximide cs, LmPK inhibitor)
Nc1nc2c(nc(Br)n2C2O[C@H]3COP(=O)(O)O[C@@H]3C2O)c(=O)[nH]1 (stereo partly drawn)	none (no result: Shiga toxin inh, Tb PYK inh, Cycloheximide cs, LmPK inhibitor, Sm TGR inh)
CCCCC(=O)Nc1ccc2c(c1)nc(CCNC(=O)c1ccco1)n2C	Cycloheximide cs 15.5 (no result: FBPA Giardia inh)
Cc1ccc(SCC(c2ccccc2)N2CCN(CCc3ccccc3)CCC2=O)cc1 (stereo not drawn)	Shiga toxin inh 35, Cycloheximide cs 48 (no result: Tb PYK inh, LmPK inhibitor, Sm TGR inh)
Cc1cc(CN(C)C(=O)CC2C(=O)NCCN2Cc2c(F)cccc2Cl)n[nH]1 (stereo not drawn)	Sm TGR inh 40µM
Cc1[nH]c2ccccc2c1/C=N/NC(=O)CNC(=O)c1ccc2c(c1)OCCO2	none
O=C(NCc1cccnc1)/C(=C/c1ccc(-c2ccc(Cl)cc2)o1)S(=O)(=O)c1ccccc1	Sm TGR inh 20µM
Cc1cc(CN2CCCC(C(=O)Nc3ccc(-c4nc5ccccc5[nH]4)cc3)C2)n[nH]1 (stereo not drawn)	Cycloheximide cs 29
O=c1cc(Nc2ccc3c(c2)OCCO3)[nH]c(=O)n1C1CCCCC1	Shiga toxin inh 23.2
COC(=O)C/C=C\[C@H](C)[C@@H](OC)c1ccccc1Br	none (no result: Shiga toxin inh, Tb PYK inh, Cycloheximide cs, LmPK inhibitor, Sm TGR inh)
CO[C@@H]1COC(=O)C/C=C\[C@@H](C)[C@H](OC)COC(=O)C/C=C\[C@H]1C	none (no result: Shiga toxin inh, Tb PYK inh, Cycloheximide cs, LmPK inhibitor, Sm TGR inh)
COc1cccc(OCC(=O)N2CCCc3ccccc32)c1	Cycloheximide cs 36.8
Cc1ccc(NC(=O)C2CCC(CNS(=O)(=O)c3csc(C(N)=O)c3)CC2)cc1Cl (stereo not drawn)	none (no result: Shiga toxin inh, FBPA Giardia inh, Cycloheximide cs, LmPK inhibitor)
CCOC(=O)c1cnc2c(C(=O)OC)cccc2c1NCc1ccco1	Sm TGR inh inconclusive
CCn1cc(C(=O)NC(=S)Nc2cccc(O)c2)cn1	Shiga toxin inh 58, Cycloheximide cs 28, Sm TGR inh inconclusive
O=C(NCc1ccc(Cl)cc1)c1ccc(CS(=O)Cc2cccc(Cl)c2)o1 (stereo not drawn)	none (no result: FBPA Giardia inh)
CCC1Oc2ccc(C)cc2N(CC(=O)N(Cc2ccncc2)Cc2ccco2)C1=O (stereo not drawn)	Sm TGR inh 22µM
CC(C)(C)NC(=O)c1ccc(NC(=O)CSc2ccccc2)cc1	Cycloheximide cs 15 (no result: Sm TGR inh)
CCOC(=O)c1ccc(NC(=O)c2cnccn2)cc1	Cycloheximide cs 20
Cc1cc(C(F)(F)F)c2c(N)c(C(=O)NCc3ccc(Cl)cc3)sc2n1	none (no result: Shiga toxin inh, FBPA Giardia inh, Cycloheximide cs, LmPK inhibitor, Sm TGR inh)

Screening data deposited in PubChem BioAssay by National Center for Advancing Translational Sciences (NCATS).
